Source: PubChem (several laboratories)
FAS-TE inh: FAS thioesterase (human) inhibition | recombinant FAS-TE, OMFH fluorogenic substrate, fluorescence endpoint | inhibition, % at 15 µM | hit rate 0.67% among 360,000 | AID 602261;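 active = compounds whose normalised, plate-corrected inhibition of enzyme fluorescence in the single-dose primary screen is 50% or more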;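 also: 0% = DMSO with enzyme and 100% = substrate without enzyme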
ADAM17 inh: ADAM17 inhibition, QFRET primary screen | inhibition, % at 6.95 µM | P78536 | hit rate 0.83% among 370,000 | AID 720648 | recombinant ADAM17, EDANS/DABCYL FRET peptide cleavage;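 active = inhibition above the mean of compounds lying between control limits plus 3 SD, set per campaign, cut at about 8.5% in these data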;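 also: 0% = DMSO-only wells as the low control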
NR3A LBD binder: modulates the human NR3A ligand-binding domain. NR3A LBD differential scanning fluorimetry, Tm shift; 0% = protein alone, 100% = glycine-bound protein. Tm shift relative to glycine control, % at 25 µM. hit rate 2.5% among 340,000;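 active = melting temperature shift of at least 10% of the positive control shift, at one fixed dose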
aDG glyco up: increases alpha dystroglycan glycosylation. Pro5-aDG cells, alpha-DG glycosylation AlphaScreen (IIH6); 0% Pro5, 100% B10-LARGE cell signal. activation, % at 10 µM. hit rate 0.22% among 360,000. AID 624168;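 active = activation of at least 8% versus controls, or a plate z-score of at least 8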;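 also: Pro5 are CHO cells carrying HIG-tagged alpha-DG that lacks glycosylation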
ADAM10 inh: inhibits human ADAM10; recombinant ADAM10, EDANS/DABCYL FRET peptide cleavage, 3 h; inhibition, % at 7 µM; hit rate 0.62% among 370,000; AID 720582;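 active = inhibition above a per-campaign cutoff equal to the mean of compounds falling between control-based bounds plus 3 SD, cut at about 20% in these data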;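 also: 0% = DMSO wells while the 100% control is not disclosed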
ADAM10 ctr: ADAM10 inhibition, counter-screen for ADAM17 exosite hits. recombinant ADAM10, EDANS/DABCYL FRET peptide cleavage, 3 h. inhibition, % at 6.95 µM. AID 743256. shares compounds with ADAM17 inh. hit rate 47% among 2,900;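 active = mean inhibition over the triplicate runs exceeds the activity threshold set in the earlier primary screen, cut at about 20% in these data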;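 also: 0% = DMSO wells and 100% = marimastat wells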
ADAM17 confirm: human ADAM17 inhibition, confirmation; recombinant ADAM17, EDANS/DABCYL QFRET peptide cleavage; shares compounds with ADAM17 inh; hit rate 65% among 2,900; inhibition, % at 6.95 µM;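 active = mean inhibition across replicates above the hit cutoff set in the primary screen, cut at about 8.5% in these data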;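 also: 0% = DMSO wells and 100% = marimastat wells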
* marks the source's active call; other numbers are inactive results; · = not tested or not shown. Shown are actives, neighbours in structure and some others; about 4% of the full set was active somewhere.

SMILES | FAS-TE inh | ADAM17 inh | NR3A LBD binder | aDG glyco up | ADAM10 inh | ADAM10 ctr | ADAM17 confirm
CCc1nc2c(OCC(=O)c3ccc(Cl)cc3Cl)cccn2c1N(C=O)Cc1ccc(OC)cc1 | 18 | -6 | · | 0 | -31 | · | ·
O=C(NCCC1CCCCN1S(=O)(=O)c1ccccc1)C(=O)Nc1ccc(F)cc1 (stereo not given) | 21 | 9.7* | 2 | 0 | -11 | 11 | 8
CCOC(=O)c1ccc(NC(=O)c2nc[nH]c2C(=O)NC)cc1 | -6 | 1 | 0 | 0 | 9 | · | ·
[N-]=[N+]=NCC/C=C\C1NS(=O)(=O)OCC1O (stereo not given) | -5 | -2 | 0 | 0 | -5 | · | ·
CC(C)(C)c1cc(C(=O)N/N=C/c2ccccn2)n[nH]1 | -6 | -4 | 0 | 0 | -5 | · | ·
CCOC(=O)CCNC(=O)N1CCCC(CNS(=O)(=O)c2cccs2)C1 (stereo not given) | -6 | -3 | -1 | 0 | -12 | · | ·
N/C(=N\OC(=O)CCC1CCCCC1)c1ccc([N+](=O)[O-])cc1 | 27 | 0 | -4 | 0 | 3 | · | ·
CC1(C(=O)NC2CCCC2)CCC(=O)N1CCCn1ccnc1 (stereo not given) | -10 | -5 | · | 0 | -7 | · | ·
CCOC(=O)[C@]12CCCCC/C=C\1N(Cc1ccc(OC)cc1)C(=O)[C@H]2CC(=O)N1CCC(c2ccccc2)CC1 | · | 9.4* | · | · | 11 | 11 | 7
CCOC(=O)C1CCN(C(=O)CS(=O)Cc2nc(-c3ccc(C)cc3)oc2C)CC1 (stereo not given) | -7 | 4 | -2 | 0 | 0 | · | ·
COc1cccc(CNC(=O)C(C)n2ccc3cc(S(=O)(=O)N4CCCC4)ccc32)c1 (stereo not given) | 14 | 3 | 3 | 0 | -1 | · | ·
C[C@@]12C(=O)Nc3cc(Cl)ccc3C(=O)N1[C@H]1c3cc(Cl)ccc3OC[C@@H]1[C@@H]2c1ccccc1 | 40 | 6 | 1 | 0 | 9 | · | ·
COC(=O)CSc1nsc(SCC(=O)OC)c1C#N | -6 | 2 | -4 | 0 | 4 | · | ·
CCCSc1nnc(-c2cnn(-c3ccccc3)c2-n2cccc2)n1C | -1 | -1 | -1 | 0 | 4 | · | ·
C/C(=N\N=C(/N)SC1CC(=O)N(c2ccc(Cl)cc2)C1=O)c1cccs1 (stereo not given) | 17 | 11* | 18* | 0 | 15 | 35* | 18*
S=C(NCc1ccccc1)NCc1cccc(Cl)c1 | 15 | 1 | -5 | 0 | 10 | · | ·
O=C(NCc1ccccn1)C1CCN(S(=O)(=O)c2ccccc2F)CC1 | -1 | -3 | 1 | 0 | -8 | · | ·
Cc1cc(NC(=O)CSCC(=O)N(c2cccc(Cl)c2)C(C(=O)NC2CCCCC2)c2ccc(O)c(O)c2)no1 (stereo not given) | -13 | 9.5* | -1 | 0 | 8 | -2 | 5
COc1ccc(NS(=O)(=O)c2ccc(OC)c(NC(=O)CCC3CCCC3)c2)cc1 | 36 | 12* | 32* | 0 | 18 | 20 | 12*
O=C(CCC(=O)Nc1ccccc1)NCCO | -9 | 11* | 0 | 0 | 3 | -8 | -2
Cc1ccccc1OCc1nnc(SCC(=O)Nc2ccc3nc(SCC(=O)Nc4ccccc4)sc3c2)n1C | -6 | 11* | 17* | 0 | 12 | -43 | -8
COC(=O)[C@]12C[C@H](CC(=O)NCc3ccccc3)C(=O)N(Cc3cccc4ccccc34)C1=C[C@H](C1CCCC1)O[C@@H]2C | · | 10* | · | · | 17 | 25* | 17*
CS(=O)(=O)c1ccc(Cl)c(NC(=O)CSc2nc3ccccc3c(=O)n2CCCN2CCOCC2)c1 | 0 | -3 | -5 | -1 | -8 | · | ·
CCOC(=O)c1ccc(N2C(=O)c3n[nH]c(C)c3C2c2cccnc2)cc1 (stereo not given) | 3 | -2 | -2 | 0 | 2 | · | ·
Cc1ccc(S(=O)(=O)Nc2ccccc2)cc1[N+](=O)[O-] | 3 | -3 | -1 | 0 | 0 | · | ·
Cc1cc(NC(=S)Nc2ccc(C)c(Cl)c2)n[nH]1 | 4 | 6 | -6 | 0 | 10 | · | ·
